High-throughput results from PubChem BioAssay.
TPT1 inh: C. albicans TPT1 enzyme inhibition; recombinant caTPT1, FP RNA substrate dephosphorylation; inhibition, % at 5 µM; actives 0.81% (n = 300,000);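 active = inhibition above the mean of all tested compounds plus 3 SD, set per screening campaign, cut at about 24% in these data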;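 note: plate controls were DMSO alone for no effect and ferristatin control at 100 nM for full effect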
NR3A LBD binder: modulates the human NR3A ligand-binding domain; NR3A LBD differential scanning fluorimetry, Tm shift; 0% = protein alone, 100% = glycine-bound protein; Tm shift relative to glycine control, % at 25 µM; actives 2.5% (n = 340,000); AID 1259313;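 active = melting temperature shift of at least 10% of the positive control shift, at one fixed dose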
ZTA counter: counter-screen for EBNA-1 inhibitors: inhibitors of Epstein-Barr virus ZTA. ZTA-DNA binding, fluorescence polarization. inhibition, % at 11 µM. actives 0.15% (n = 320,000). AID 2234; in the data active = inhibition above about 33%
Target sequence (P03206 whole entry, looked up): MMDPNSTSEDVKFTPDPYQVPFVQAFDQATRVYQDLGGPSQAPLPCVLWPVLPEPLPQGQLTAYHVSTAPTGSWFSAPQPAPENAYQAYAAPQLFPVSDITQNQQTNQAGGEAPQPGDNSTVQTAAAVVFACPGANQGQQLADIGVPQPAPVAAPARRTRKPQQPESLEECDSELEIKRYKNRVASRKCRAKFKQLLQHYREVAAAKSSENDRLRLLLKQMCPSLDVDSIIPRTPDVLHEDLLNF
Rpn11 inh: Rpn11 (human) deubiquitinase inhibition; inhibition, % at 20 µM; actives 0.59% (n = 360,000); human 26S proteasome, Ub4-pepOG fluorescence polarization; 20S core pre-blocked with epoxomicin; O00487;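 active = inhibition at 20 µM, scaled to each plate's controls, above about 33%, limit read from the data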
Target sequence (O00487 whole entry, looked up): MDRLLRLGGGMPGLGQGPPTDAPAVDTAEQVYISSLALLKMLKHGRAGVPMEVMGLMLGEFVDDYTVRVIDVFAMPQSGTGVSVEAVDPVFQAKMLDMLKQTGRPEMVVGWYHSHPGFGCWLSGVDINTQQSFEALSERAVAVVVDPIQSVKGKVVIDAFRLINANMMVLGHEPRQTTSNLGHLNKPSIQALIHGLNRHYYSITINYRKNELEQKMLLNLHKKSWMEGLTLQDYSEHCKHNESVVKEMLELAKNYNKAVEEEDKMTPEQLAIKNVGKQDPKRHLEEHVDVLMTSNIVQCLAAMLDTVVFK
dFosB activator: enhances mouse delta FosB homodimer DNA binding; P13346; purified delta FosB, TAMRA-CDK5 oligo fluorescence polarization; percent of positive-control signal above neutral wells; actives 0.99% (n = 340,000); activation, % at 25 µM;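 active = mean activation above about 17%, with every replicate also reaching it, limit read from the data, passing the limit was not always enough; inconclusive = only one of the two conditions met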
EBNA-1 inhibitor: blocks EBNA-1 binding to DNA | EBNA-1 DNA binding, fluorescence polarization | inhibition, % at 14.8 µM | actives 0.34% (n = 300,000) | AID 1950; in the data active = inhibition above about 28%
EBNA-1 inh conf: EBNA-1 (EBV) inhibition, confirmation | shares compounds with EBNA-1 inhibitor | Recombinant EBNA-1 DBD, Cy5-DNA fluorescence polarization | inhibition, % at 14.8 µM | actives 35% (n = 830) | AID 2292;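 active = mean inhibition across replicates above a set limit taken from the earlier primary screen, cut at about 28% in these data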;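 note: plate controls were EBNA-1 protein with DMSO for no effect and wells lacking EBNA-1 for full effect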
ZTA counter trip: counter-screen for EBNA-1 inhibitors: Epstein-Barr virus ZTA inhibitors, triplicate; shares compounds with EBNA-1 inhibitor; Zta-ZRE DNA binding, Cy5 fluorescence polarization; inhibition, % at 11.1 µM; 830 tested, under 10 active;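 active = mean inhibition over triplicates above a set limit taken from the primary EBNA-1 screen, cut at about 37% in these data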;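 note: purified full length Zta protein with Cy5 labeled ZRE DNA probe; 0% = Zta with DMSO and 100% = wells lacking Zta protein; inhibitors lower polarization by freeing the labeled DNA probe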
* marks the source's active call; other numbers are inactive results; ? = inconclusive; · = no result shown. Rows were chosen to be rich in hits. Some 4.5% of all compounds tested hit in one or more screens of this group.

SMILES	TPT1 inh	NR3A LBD binder	ZTA counter	Rpn11 inh	dFosB activator	EBNA-1 inhibitor	EBNA-1 inh conf	ZTA counter trip
CN(C)/C=N/c1ncn(-c2ncc(C(F)(F)F)cc2Cl)n1	0	0	-3	2	1	4	·	·
CCOC(=O)CN(C(=O)CSc1nnc2c(n1)[nH]c1ccccc12)c1ccccc1	1	-1	4	-6	0	40*	-6	-6
O=C(NCCCCNC(=O)c1ccc(Br)s1)c1ccc(Br)s1	-1	4	25	2	5	46*	11	10
CCOc1ccc(NC(=O)CCC(=O)NNC(=O)COc2ccc(C)cc2Br)cc1	-1	2	11	-1	-4	51*	99*	11
S=c1nc(-c2ccccc2)[nH]c2ccccc12	0	0	5	-3	-1	3	·	·
CCn1c(CNC(=O)C23CC4CC(CC(C4)C2)C3)nnc1SCC(=O)Nc1nnc(C)s1	-4	-2	7	-2	-1	42*	-3	4
CN1C(C(=O)NCc2ccco2)CC2Cn3c(nc4cc(Cl)c(Cl)cc43)C21 (stereo not given)	2	1	-12	0	1	1	·	·
COCCN(Cc1cc2cc(C)cc(C)c2nc1Cl)C(=O)Nc1ccccc1	-2	-37	-12	6	-7	56*	-9	3
O=C(CSc1nnc(NC(=O)c2cccc(F)c2)s1)NCc1ccco1	2	4	-2	-3	6	-2	·	·
CCOC(=O)c1sc(Nc2ccccc2)nc1C	-6	-2	-15	-3	-8	-3	·	·
CCCCCNC(=O)C1CCC(Cn2c(=S)[nH]c3ccccc3c2=O)CC1 (stereo not given)	-4	-7	-3	-3	-10	44*	21	3
Cc1cccc(NC(=O)c2ccc(N3C(=O)C4C5C=CC(C6CC56)C4C3=O)cc2)c1 (stereo not given)	0	-2	11	0	-5	57*	41*	7
COc1ccc(C2=CC(=O)C[C@H](c3ccc(OC)c(OC)c3)C2)cn1	·	0	-3	0	-8	·	·	·
Cc1nc2ccc(C(=O)N/N=C/c3cc([N+](=O)[O-])ccc3O)cc2[nH]1	0	-2	9	-2	9	2	·	·
CCc1cc(C(=O)N(CC(C)C)c2c(N)n(Cc3ccccc3)c(=O)[nH]c2=O)sc1C	-1	-2	-1	2	-6	33*	22	-13
O=C(c1cccc(-c2ccc(O)cc2)c1)N1CCN(c2ccc(F)cc2)CC1	-9	-11	-6	-10	14	40*	20	-3
COc1ccc(N(C(=O)c2ccco2)C(C(=O)NC2CCCC2)c2cccs2)c(OC)c1 (stereo not given)	-1	0	17	7	-5	55*	8	13
Cc1[nH]c(C)c(S(=O)(=O)N2CCN(c3ccc(Cl)cc3)CC2)c1C(=O)N1CCCC1	-1	4	3	-3	-8	4	·	·
Cc1cccc(-c2noc(CCC(=O)Nc3ccc(C(N)=O)cc3)n2)c1	-2	-4	0	-1	·	76*	39*	-7
CCC(=O)c1ccc(N2CCN(C(=O)COc3ccc(F)cc3)CC2)c(F)c1	-2	2	12	1	-4	28*	5	9
COc1ccc(Nc2nnc(SCC(=O)c3cc4ccccc4o3)s2)cc1	15	-5	-7	4	-8	44*	37*	2
O=C(COc1ccc2ccccc2c1)NNC(=O)Cc1ccccc1	3	-3	6	-3	3	28*	35*	11
COc1ccc(Cl)cc1NC(=O)CN(C)S(=O)(=O)c1cccs1	5	3	-12	13	-6	6	·	·
O=C(NCc1ccccc1)C(c1ccc(F)cc1)N(C(=O)c1csnn1)C1CC1 (stereo not given)	-2	1	-8	6	-5	-7	·	·
COc1ccc(Nc2nc(N(C)c3ccccc3)nc(N)c2[N+](=O)[O-])cc1	1	·	14	-3	-1	34*	40*	0
SMILES	TPT1 inh	NR3A LBD binder	ZTA counter	Rpn11 inh	dFosB activator	EBNA-1 inhibitor	EBNA-1 inh conf	ZTA counter trip
Cc1ccnc(SCC(=O)N2CCc3ccccc32)n1	0	-2	5	4	-2	32*	-1	0
C=CCn1c(SCC(=O)N(CC)C2CCS(=O)(=O)C2)nc2cc(C(=O)O)ccc2c1=O (stereo not given)	·	0	-4	1	-1	·	·	·
CCOc1ccc(C2C=C(c3ccc(C)cc3)Nc3nnnn32)cc1 (stereo not given)	-31	3	9	-46	-11	52*	2	6
COc1ccccc1OCCNC(=O)c1ccc(C)o1	1	1	16	-1	-5	10	·	·
O=C(/C(=N/N=C/c1ccc(O)c(O)c1O)c1ccccc1)c1ccccc1	-3	18*	4	-18	-12	39*	-6	1
CCCCN(C)C(=O)Cn1c(=O)oc2cc(S(=O)(=O)N3CC(C)CC(C)C3)ccc21 (stereo not given)	-1	-1	-5	1	-16	-9	·	·
COC(=O)c1cc(NC(=O)Cn2c(=O)oc3ccccc32)cc(C(=O)OC)c1	4	1	3	1	5	65*	38*	-7
Cc1cc(NC(=O)c2cccc([N+](=O)[O-])c2)no1	1	1	0	-2	14	-4	·	·
COc1ccc(C([O-])=Nc2ccc[n+](-c3nc4ccccc4nc3NS(=O)(=O)c3ccccc3)c2)cc1	-2	·	1	·	·	29*	0	-6
CC(=Nc1ccccc1)C1=C(O)C(Cc2cccc(F)c2)NC1=O (stereo not given)	·	·	·	-4	·	·	·	·
CCOC(=O)c1oc2ccccc2c1NC(=O)c1ccc(S(=O)(=O)N(C)C)cc1	-2	-1	-7	3	-8	47*	52*	6
Cc1ccc(OCCC(=O)OCC(=O)NC(=O)NC2CCCCC2)cc1	-1	1	-1	-5	-16	-9	·	·
O=C1COc2ccc(C(=O)COC(=O)C3CCN(S(=O)(=O)c4cccs4)CC3)cc2N1	0	1	16	0	1	35*	18	-2
COc1ccc(-c2cc(C(=O)Nc3c(C)nn(Cc4ccccc4Cl)c3C)no2)cc1	-3	4	2	-1	?	49*	41*	-3
Cc1ccc(-c2csc(NC(=O)COC(=O)c3cccc(S(=O)(=O)N4CCOCC4)c3)n2)cc1	3	0	-6	·	·	98*	-3	0
O=C(Nc1ccc(NS(=O)(=O)c2ccccc2)cc1)c1ccccc1	2	-6	-8	-6	?	16	·	·
